PubChem BioAssay (NCI)
Compounds without any hit were thinned out: in the full panel of roughly 79,000, 15% have a hit. Values without a mark were called inactive. Calls of active or inactive are those of the source. Rule as the data show it: active = growth inhibition above about 70%; inactive = the rest.

What was measured:
[1] = NCI Yeast Anticancer Drug Screen. Data for the rad50 strain (AID 155);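 also: 0% = growth of vehicle-only cultures of the same strain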; settings: S. cerevisiae rad50 strain growth inhibition; at 50.0 µM; stronger effect = higher value
In short: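 Yeast carrying a defined DNA repair defect were exposed to test compounds, and growth was compared with vehicle-treated controls to give percent inhibition.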

[2] = NCI Yeast Anticancer Drug Screen. Data for the mec2-1 strain (AID 157); settings: S. cerevisiae mec2-1 strain, at 50.0 µM, stronger effect = higher value
In short: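 Readout is yeast growth inhibition, normalised to vehicle-treated controls, in the mec2-1 strain exposed to compound.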

[3] = NCI Yeast Anticancer Drug Screen. Data for the sgs1 mgt1 strain (AID 161);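 also: 0% = growth of cultures given vehicle only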; settings: S. cerevisiae sgs1 mgt1 strain, at 50.0 µM, stronger effect = higher value
In short: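 Yeast cells carrying a defined DNA-repair defect were exposed to test compounds. Growth inhibition was measured relative to vehicle-treated controls.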

[4] = NCI Yeast Anticancer Drug Screen. Data for the cln2 rad14 strain (AID 165);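 also: 0% = growth equal to vehicle treated cultures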; settings: S. cerevisiae cln2 rad14 strain, at 50.0 µM, stronger effect = higher value
In short: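 Relative to vehicle controls, growth inhibition of compound-treated cln2 rad14 yeast was recorded.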

[5] = NCI Yeast Anticancer Drug Screen. Data for the bub3 strain (AID 167); settings: S. cerevisiae bub3 mutant strain, at 50.0 µM, stronger effect = higher value
In short: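 Compounds were applied to a genetically altered yeast strain carrying a cell-cycle control defect. Growth inhibition was scored against vehicle-treated controls.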

[6] = NCI Yeast Anticancer Drug Screen. Data for the mlh1 rad18 strain (AID 175); settings: S. cerevisiae mlh1 rad18 strain growth inhibition; at 50.0 µM; stronger effect = higher value
In short: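 Test agents were incubated with a yeast strain of defined genotype (DNA damage repair defect). Inhibition of growth was derived by comparison with vehicle-exposed cultures.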

SMILES | growth inhibition [1] | growth inhibition [2] | growth inhibition [3] | growth inhibition [4] | growth inhibition [5] | growth inhibition [6]
CCN(CC)C(=O)c1cccc(N)c1 | 12.6% | -11.3% | 11.5% | 11% | 25.3% | 14%
O=C1OC(c2ccccc2)=CC1Cc1ccccc1 (stereo unspecified) | 34.9% | -2.35% | 1.85% | 3.4% | -3% | -8%
COc1ccc(-c2cc(C(=O)Nc3cccc(C(F)(F)F)c3)[nH]c(=S)n2)cc1 | -26.2% | -7.95% | -42% | 19.3% | -14.1% | -20.9%
OC1OCc2cc3ccccc3cc21 (stereo unspecified) | 21.4% | -0.95% | -8.35% | 3.6% | -7.8% | 3.65%
CCCCCC(=O)OCC(Br)CBr (stereo unspecified) | -7.6% | -10.6% | 22.5% | -23.1% | 40.5% | 1.1%
CC(C)(Oc1ccccc1)C(=O)Sc1c(-c2ccccc2)c(=O)n(-c2ccccc2)c(=S)n1-c1ccccc1 | 13.2% | -14.8% | -15.3% | -5.4% | -13.2% | -6.95%
Cc1cc(=S)cc(C)[nH]1 | 17.1% | 5.5% | 11.3% | 2.1% | 0.45% | 33.4%
O=C1CC2(C(=O)N1CN(Cc1ccccc1)Cc1ccccc1)c1ccccc1-c1ccccc12 | 34.5% | 2.1% | -5.55% | 14.1% | -1.1% | 22.4%
CN(C)C(=O)Nc1cccc(OC(=O)NCCCl)c1 | 6.55% | 52.5% | 30.7% | 0.9% | 41% | 20.7%
CONCC(=O)c1ccc(SC)cc1 | -18.4% | 0.6% | -13.8% | -21.8% | -9.7% | 0%
Cc1cccc2c1NC(O)c1cccn1C2=O (stereo unspecified) | 6.45% | 2.75% | 5.55% | -22.4% | -18.6% | -2.4%
CN(C(=S)NNC(=O)C1CCC(=O)N1)c1ccccc1 (stereo unspecified) | 23.2% | -2% | 3.3% | 13.7% | 21.4% | 26.9%
CCCC(C)C(=O)OCCOC (stereo unspecified) | 2.85% | -5.3% | -2.95% | -19.1% | 4.45% | 0%
CCOc1ccc(-n2c(=O)c(N=Nc3ccccc3Cl)c(O)n(-c3ccc(Br)cc3)c2=S)cc1 | 38.5% | 17.9% | 52.1% | 12.7% | -11.7% | 5.8%
O=C1CCSc2c(cnc3ccccc23)N1 | -17.1% | -12.4% | -26.4% | -18.1% | -18.6% | -46.8%
O=[N+]([O-])c1ccccc1S(=O)(=O)c1ccccc1[N+](=O)[O-] | -26.4% | -9.45% | -14.1% | -10% | -1.5% | -21%
O=C1OC(=O)C(=C(c2ccccc2)c2ccccc2)C1=C(c1ccccc1)c1ccccc1 | 51.8% | 64.1% | 48.4% | 43.5% | 53.1% | 76.8% (active)
Cc1ccc(NC(=O)Nc2ccc(Cl)c(Cl)c2)c(C)c1 | -6.05% | 11.2% | -1.75% | -16.6% | -4.2% | -20.9%
C/C(=N\NC(=S)N1CCC(C)CC1)c1nccnc1C | 6.1% | 7.85% | 11.4% | 28.1% | 8.95% | 17.7%
CCOC(=O)Nc1ccccc1 | -1.65% | 12.3% | 1.55% | -4.15% | -6.8% | 22.7%
CCOC(=O)C1C(=O)N(O)c2cnccc21 (stereo unspecified) | -1.9% | -16.6% | -12.5% | -12.2% | 15% | 8.35%

SMILES | growth inhibition [1] | growth inhibition [2] | growth inhibition [3] | growth inhibition [4] | growth inhibition [5] | growth inhibition [6]
O=C(Nc1cc(C(F)(F)F)ccc1Cl)C(=O)C(C(=O)c1ccc2ccccc2c1)C1OC(=O)c2ccccc21 (stereo unspecified) | 35% | 24.4% | 19.6% | 20.3% | 30.9% | 55.5%
CCc1cccc(C)c1NC(=O)C(=O)CC(=O)c1ccc(Cl)cc1Cl | 26.9% | 14.8% | 7.65% | -35.4% | 2.15% | 27.2%
COC1OC2COC(C2O)C1OS(=O)(=O)c1ccc(C)cc1 (stereo unspecified) | -3.2% | 9.7% | 9.2% | -46.1% | -12.3% | -13.3%
Oc1ccc(Cl)cc1Cc1cc(Cl)cc(Cc2cc(Cl)cc(Cc3cc(Cl)cc(Cc4cc(Cl)ccc4O)c3O)c2O)c1O | -31.2% | 0.5% | -5.4% | -16.6% | -26% | -27.1%
OCCCC1CCN(CCO)CC1 | -22.2% | -27.5% | -18.8% | 1.3% | -8.7% | -10.3%
CC(C)(C)c1ccc(S(=O)(=O)/C=C/c2ccccc2)cc1 | -2.4% | 35% | -9.3% | 26.1% | 4.1% | 6.3%
COC(=O)C(C)(NC(=O)C(CC(=O)OC(C)(C)C)NC(=O)OC(C)(C)C)c1ccccc1 (stereo unspecified) | 41.5% | 16% | 46.5% | 35.8% | 36.7% | 36%
CNc1c2c(nc3ccccc13)CCCC2 | 1.95% | -10.3% | -10.1% | -44.4% | 15.1% | -19.2%
CCCCCN1C(=O)N=NC1=S | 4.65% | 8.15% | 19.2% | 2.7% | -13.8% | -2.5%
Brc1ccc(-c2cc(-c3ccc4c(c3)OCO4)c(-c3cccs3)n2Cc2ccccc2)cc1 | -17.9% | -7.55% | -0.5% | 20.1% | -24.6% | -30.1%
BrCC1OCC2(CO1)COC(CBr)OC2 (stereo unspecified) | -11.2% | 11.3% | -7% | -16% | -6% | -13.2%
O=C1NCCc2c1sc1ccccc21 | -9.95% | 2.45% | -0.95% | 1.5% | -1.05% | -6.9%
CC1(C)CC(=O)OC/C=C\CC(Cc2ccccc2)C(=O)C1 (stereo unspecified) | 4.6% | 15.2% | -12.3% | 6.8% | 12.2% | 1.9%
Nc1nc2cc(Cl)c(O)cc2o1 | -3.25% | -11.6% | -3.5% | -6.7% | -3.55% | -7.9%
CSc1ccc(OC(=O)NC2CCCCC2)cc1C | 7.5% | 22.4% | 13.6% | 6.25% | 28.6% | 14.8%
Cc1cc(N)ccc1N=Nc1cc(S(=O)(=O)O)c2cccc(S(=O)(=O)O)c2c1 | -4.4% | 22.1% | -2.65% | 3.95% | 8.85% | -4.55%
CC(=O)Nc1ccc(C(=O)NN2C(=O)C(Cl)C2c2ccccc2)cc1 (stereo unspecified) | -22.1% | -18.4% | -49.4% | -10.2% | -28.8% | -28.6%
Nc1ccn(CCOC(=O)c2ccccc2)c(=O)n1 | -2% | -28% | -14.7% | -6.05% | 31.2% | 15.5%
COc1ccc(NC=O)c(C(O)CCNC(C)=O)c1 (stereo unspecified) | -15.4% | -10.1% | -19.6% | 0.45% | -39.1% | -34.5%
O=C(/C=C(\C(=O)c1cccs1)c1cccs1)c1ccc(C(=O)/C=C(\C(=O)c2cccs2)c2cccs2)cc1 | 3.6% | -23.9% | 19% | -25.1% | -15.6% | -5.85%
